Rows were chosen to be rich in hits. Some 1.7% of all compounds tested hit in one or more screens of this group.
PAD4 inh = human PAD4 inhibitors, primary screen, biochemical, fluorescence polarization, 1536-well format; 0.41% of 330,000 active; inhibition, % at 6.36 µM; recombinant PAD4, RCA probe fluorescence polarization; Protein-arginine deiminase type-4 (Homo sapiens), Q9UM07;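 active = percent inhibition above a cutoff equal to the mean of all tested compounds plus 3 SD, cut at about 15% in these data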
LYPLA1 inh = LYPLA1 inhibitors, primary screen, counter-screen for PME1 inhibitor project, biochemical, fluorescence polarization, FP-Rh probe ABPP | recombinant LYPLA1 | inhibition, % at 5.9 µM | 0.16% of 320,000 active | AID 2174, 2009;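 active = inhibition above the mean of all tested compounds plus 3 SD, set per campaign, cut at about 14% in these data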;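 note: inhibitors block serine hydrolase probe labeling of LYPLA1 so polarization falls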
GSTO1 inh = inhibitors of recombinant GSTO1, primary screen, counter-screen for RBBP9 inhibitor project, biochemical, fluorescence polarization | Glutathione S-transferase omega-1 (Homo sapiens), P78417 | activity-based probe fluorescence polarization | inhibition, % at 5.96 µM | 1.1% of 300,000 active;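 active = inhibition above the campaign mean inhibition plus 3 SD, cut at about 35% in these data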
ZTA counter = counter-screen for EBNA-1 inhibitors: inhibitors of Epstein-Barr virus ZTA. AID 2234. ZTA-DNA binding, fluorescence polarization. 0.15% of 320,000 active. inhibition, % at 11 µM. P03206; in the data active = inhibition above about 33%
EBNA-1 inh = EBNA-1 DNA-binding inhibitors, primary screen, biochemical, fluorescence polarization; inhibition, % at 14.8 µM; 0.34% of 300,000 active; AID 1950, 2009; in the data active = inhibition above about 28%
LYPLA2 inh = LYPLA2 inhibitors, primary screen, counter-screen for PME1 inhibitor project, biochemical, fluorescence polarization, FP-Rh probe ABPP; recombinant LYPLA2; inhibition, % at 5.9 µM; 0.38% of 320,000 active; Acyl-protein thioesterase 2 (Homo sapiens), O95372; AID 2177, 2009;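 active = inhibition above the screen-wide mean plus 3 SD, limit set per campaign, cut at about 26% in these data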
LYPLA2 confirm = LYPLA2 inhibitors, retest, confirmation, counter-screen for PME1 inhibitor project, biochemical, fluorescence polarization, FP-Rh probe ABPP; shares compounds with LYPLA2 inh; recombinant LYPLA2; inhibition, % at 5.9 µM; 72% of 1,100 active; AID 2232, 2010;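 active = mean inhibition across replicates above the hit cutoff set in the primary screen, cut at about 26% in these data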;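 note: blocked labeling of the enzyme by serine hydrolase FP-Rh probe lowers polarization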
LYPLA2 ABPP = LYPLA2 inhibitors in proteome, late-stage follow-up, gel-based competitive ABPP, fluorescence, assay provider | inhibition, % at 20 µM | 30% of 150 active | shares compounds with LYPLA2 inh | rhLYPLA2 in mouse brain proteome, gel ABPP FP-Rh;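 active = inhibition of LYPLA2 enzyme probe labeling above about 50%, limit read from the data; inactive = inhibition below that limit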;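 note: loss of FP-Rh probe labeling of the LYPLA2 gel band measured as band density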
Of the large screens only hits and unclear results are named; the others gave an inactive call (follow-up assays come after a bar, where shown).

CCNc1c(NCC)c(=O)c1=O	none
COc1ccc(/C=N/N2C(C)CCCC2C)cc1O (stereo not drawn)	none
CCn1c(SCC(=O)c2ccccc2)nc2sc3c(c2c1=O)CCN(C)C3	none
O=C1CC(N2CCN(c3cccc(C(F)(F)F)c3)CC2)C(=O)N1c1ccc(F)cc1 (stereo not drawn)	LYPLA2 inh 55 | LYPLA2 confirm 49
CCOC(=O)c1c(NC(=O)CN2C(=O)NC(C)(c3ccc(Cl)cc3)C2=O)sc(C(=O)NC)c1C (stereo not drawn)	LYPLA2 inh 41 | LYPLA2 confirm 34
CC(=O)Nc1ccc(CN2CCN(c3cccc(C(F)(F)F)c3)CC2)cc1	LYPLA2 inh 55 | LYPLA2 confirm 58 | LYPLA2 ABPP inactive
COC(=O)Cc1c(C)c2ccc(OCC(C)=O)c(C)c2oc1=O	none
COc1cccc(NC(=O)CCC2CCN(C(=O)c3ccc(C(C)=O)s3)CC2)c1	LYPLA2 inh 27 | LYPLA2 confirm 32
COc1ccc(NC(=O)CSc2nnc(C)c3ccccc23)cc1	LYPLA2 inh 32 | LYPLA2 confirm inactive
COc1ccc(C2NS(=O)(=O)N=C2N)cc1 (stereo not drawn)	LYPLA2 inh 32 | LYPLA2 confirm inactive
Cc1cc(=O)oc2c(C)c(OCC(=O)N3CCN(C(=O)C4COc5ccccc5O4)CC3)ccc12 (stereo not drawn)	LYPLA2 inh 38 | LYPLA2 confirm 36
COc1cc(C(=O)NCC(c2ccccc2)N(C)C)ccc1OCc1c(C)noc1C (stereo not drawn)	none (no result: GSTO1 inh, EBNA-1 inh)
CCOC(=O)c1[nH]c(CN2CCN(c3ccc(OC)cc3)CC2)c(C(=O)OCC)c1C	LYPLA2 inh 27 | LYPLA2 confirm inactive
CC/C(C)=C1\SC(N2CCN(c3cccc(C(F)(F)F)c3)CC2)=NC1=O	LYPLA2 inh 33 | LYPLA2 confirm 31
Cc1cc(=O)oc2c(C)c(OCC(=O)N3CCN(c4cccc(Cl)c4)CC3)ccc12	LYPLA2 inh 30 | LYPLA2 confirm 34
COCCCN1C(=O)N(c2ccc(F)cc2)C(=O)C1CC(=O)Nc1ccc(OC)cc1 (stereo not drawn)	none
COc1ccc(Cl)cc1N(CC(=O)NCCSc1ccccn1)S(=O)(=O)c1ccccc1	none
O=C(NCCCCc1ccccc1)c1ccc(F)cc1	none
Cc1ccc(S(=O)(=O)/N=C(/c2ccccc2)N2CCOCC2)c(C)c1	none
Nc1nnc(CC(=O)N/N=C/c2cccc([N+](=O)[O-])c2)s1	none
CCOCC(=O)OCC(=O)NC12CC3CC(CC(C3)C1)C2	none
COc1ccc(N2CCN(C(=O)C3CCN(S(=O)(=O)c4ccc(F)cc4)CC3)CC2)cc1	LYPLA2 inh 42 | LYPLA2 confirm 45
Cc1cccc(N2C(=O)CC(N3CCN(c4cccc(C(F)(F)F)c4)CC3)C2=O)c1 (stereo not drawn)	LYPLA2 inh 46 | LYPLA2 confirm 40
COc1ccc(-c2[nH]ncc2/C=N\NC(=O)c2ccc(Br)o2)cc1OC	none
CN(CC(=O)O/N=C(\N)c1ccccn1)S(=O)(=O)c1ccc(Br)cc1	LYPLA2 inh 40 | LYPLA2 confirm inactive
O=C(CSc1nc2nn(-c3ccccc3)c(=O)c-2c2n1CCCCC2)NCCc1ccccc1	none
CCCCCCCOc1ccc(OC(=O)c2cccnc2)cc1	LYPLA2 inh 41 | LYPLA2 confirm 48
COC(=O)CSc1nnc(-c2sc3ccccc3c2Cl)o1	none
COc1cccc(C(=O)NC(=S)N2CCN(c3ccc(C(F)(F)F)cc3[N+](=O)[O-])CC2)c1	LYPLA2 inh 65 | LYPLA2 confirm 52 | LYPLA2 ABPP inactive
COc1cc(Cl)ccc1OCc1cc(C(=O)N2C[C@]3(C)C[C@H]2CC(C)(C)C3)no1	none
CCCCCCNCC(=O)N1CCC(Cc2ccccc2)CC1	none
Cc1nc([N+](=O)[O-])cn1CC(=O)Nc1ccc([N+](=O)[O-])cc1	LYPLA2 inh 33 | LYPLA2 confirm 41
COC(=O)c1sc2nc(C)cc(C)c2c1N	none
CC(=O)c1cccc(NC(=O)C(C)OC(=O)c2cccc(-n3cnnn3)c2)c1 (stereo not drawn)	none
CN(/N=C/c1ccc(N(C)C)cc1)C1=NS(=O)(=O)c2ccccc21	none
Nc1ccccc1SCC(=O)Nc1ccc2c(c1)OCO2	none
COc1ccc(Oc2coc3cc(OC(=O)c4cccs4)ccc3c2=O)cc1	LYPLA2 inh 41 | LYPLA2 confirm 46
CCCNC(=O)c1ccc(N2CCC3(CC2)CC(c2ccccc2)=NO3)c([N+](=O)[O-])c1	LYPLA2 inh 28 | LYPLA2 confirm inactive
C=C1SC(Nc2c(C)cc(C)cc2C)=NC12CCCCC2	none
CCN1CCc2c(sc(N)c2C#N)C1	none
O=C(Cc1ccc(Cl)cc1)NCc1ccccc1Cl	none
O=C(COc1ccc(Br)cc1)NNC(=S)NC(=O)c1ccccc1[N+](=O)[O-]	LYPLA2 inh 33 | LYPLA2 confirm 31
CC(=O)c1ccc(N2CCN(C(=O)C3CCN(S(=O)(=O)c4ccc5c(c4)CC(C)N5C(C)=O)CC3)CC2)cc1 (stereo not drawn)	LYPLA2 inh 74 | LYPLA2 confirm 73 | LYPLA2 ABPP 64
CCCCCCCOc1ccc(OC(=O)c2ccncc2)cc1	LYPLA2 inh 32 | LYPLA2 confirm 49
NC(=O)C1CC(=O)N(CCc2ccc(F)cc2)C1 (stereo not drawn)	none
CCN(CC)S(=O)(=O)c1ccc(N2CCOCC2)c(NC(=O)CNCCc2ccccc2)c1	LYPLA2 inh 53 | LYPLA2 confirm 58 | LYPLA2 ABPP inactive
COc1ccc(N2CCN(C(=O)COc3ccc(S(=O)(=O)N4CCOCC4)cc3C)CC2)cc1	LYPLA2 inh 28 | LYPLA2 confirm 30
